Data on 54 molecules can be found in ChEMBL document CHEMBL4513216, “Probing the Open Global Health Chemical Diversity Library for Multistage-Active Starting Points for Next-Generation Antimalarials” (ACS Infect Dis, 2020).

Out of some 69,000 compounds screened, about 8,600 (12%) showed an effect of 50% or more. This excerpt belongs to a sample that is enriched for strong results.

This experiment concerns Plasmodium berghei. In words: Screen against P. berghei liver stage (PbLuc), transformed with Luciferase, at 10uM. It is filed as functional, HepG2. As to conditions: tested at 10 uM.
On to `Cc1cc(N2CCC(Cc3ccncc3)C2)ncn1` (centres undefined), for which the INHIBITION is given as -2.09%. Then `CC(Cn1cccn1)NCc1csc2c1CCCC2` (centres undefined), with 46.6%. Next, `CCN1CCN(C2CCN(Cc3nc(CCOC)no3)CC2)C1=O`: 19.4%; `CCOc1nc2cnccc2n(CC(=O)NCc2ccco2)c1=O`: 46.7%; `CC(NC(=O)C1CCCCC1)c1cc(O)nc(-c2cccnc2)n1` (centres undefined): -6.002%. For `O=C1CC(c2ccc(CO)o2)c2cnn(Cc3ccco3)c2N1` (centres undefined), the INHIBITION stood at 67.6%. In the case of `CCSCCOC(=O)CCCc1ccc2c(c1)CC(=O)N2`, the INHIBITION was 54.9%.

On to `c1csc(CN2CCOCC3(CCN(C4CCOCC4)C3)C2)n1` (centres undefined), for which the INHIBITION was determined as 63.1%. Next, `O=C(NCc1ccc(C(=O)O)o1)c1ccc(F)cc1`: 51.1%. Regarding `CN(Cc1ccncc1)C(=O)[C@H]1CSCN1C(=O)OC(C)(C)C`, the INHIBITION is given as -12.1%. As to `COc1ccc(C2CCN(S(=O)(=O)CCCC#N)CC2)cc1`, the INHIBITION is given as 59.1%.

In the case of `CCC=C(C)C(=O)NCCc1csc(N2CCCC2)n1`, the INHIBITION was 41.4%. `CCCN1CCC(NC(=O)c2csc(C)c2-c2ccccc2)CC1`: the INHIBITION is listed as 81.5%. On to `CC(=O)N1CCN(CCNS(=O)(=O)c2ccc(F)c(F)c2)CC1`, for which the INHIBITION was -35.1%. For `COC[C@@]12CCC[C@@H]1CN(C(=O)COc1ccccc1OC)C2`, the INHIBITION stood at 19.5%. `Cn1nnc(NCc2ccc(-c3ccc(Cl)cc3)o2)n1`: the INHIBITION came to 49.7%. As for `Cn1c(CNCC2CCCN2c2cccnn2)nc2ccccc21` (centres undefined), the INHIBITION is -0.113%. Then `CC(=O)Nc1ccc(CNC(=O)CNCc2snnc2C)cc1`, with 52.2%. As for `CCSCc1ccc(C(=O)N2CCCN(CC(N)=O)CC2)cc1`, the INHIBITION stood at -40.5%. In the case of `Cn1cnc2cc(CCC(=O)Nc3nc[nH]n3)ccc21`, the INHIBITION was 39.2%.

In the case of `Cn1ccc(C(=O)NCc2cccc(Cn3ccnc3)c2)cc1=O`, the INHIBITION is on record as 31.4%. Next, `Cc1ccccc1CC(=O)NS(=O)(=O)c1cccc2cnccc12`: 40.6%; `CCc1csc(C2CCCN(C(=O)c3ccco3)C2)n1` (centres undefined): 19.6%; `NC(=O)Cn1ccnc1C1CCCN(Cc2ccccc2OC(F)F)C1` (centres undefined): 46.4%. For `Cc1cc(C(=O)Nc2ccn(CCCN3CCCC3)n2)no1`, the INHIBITION is reported as 38.4%. With `c1cnc(N2CC3(CCN(Cc4ccncc4)C3)C2)nc1`, the INHIBITION was found to be 11.3%. Take `CCCc1nc(CNC(=O)Cc2cc(C)no2)cs1`: the INHIBITION is given as 31.6%. For the molecule `Cc1noc2ncc(S(=O)(=O)N3CCCC(C)(C)CC3)cc12`, the INHIBITION is given as 36.1%. `Cc1noc2nc(C3CCCN(Cc4ccncc4)C3)cc(C(F)F)c12` (centres undefined): the INHIBITION is reported as 34%. On to `COCC(C)NC(=O)c1sccc1-n1cnnn1` (centres undefined), for which the INHIBITION is listed as 36.5%. Consider `Cn1c(Cn2cccn2)nnc1C1CCN(Cc2ccccc2Cl)CC1`, for which the INHIBITION amounted to -10.9%.

For `O=C1NCCCC12CCN(c1nc3c(c(C(F)(F)F)n1)CCCC3)C2` (centres undefined), the INHIBITION is 80.7%. Next, `CSc1ncc(Cl)c(C(=O)NC(Cc2ccccc2)C(=O)O)n1` (centres undefined): 36.7%; `O=C(N[C@@H]1CCN(Cc2cc3ccccc3s2)C[C@H]1O)c1cccnc1`: 22%; `CCCC(=O)N(CCCN1CCOCC1)c1nc2c(F)cccc2s1`: 32.1%. For the molecule `Cc1cc(C)n(CCNC(=O)c2cc(C3CC3)n[nH]2)n1`, the INHIBITION is 20.8%. For `O=C(c1ccccc1F)N1CCC2(CC1)CC(Oc1ccccn1)CO2` (centres undefined), the INHIBITION is on record as 46.6%. As for `COCC1CN(Cc2ccoc2)Cc2cn(CC3CCCC3)nc21` (centres undefined), the INHIBITION is on record as 34.6%. For `Cc1sc(Oc2ccccc2Cl)nc1C(=O)O`, the INHIBITION was found to be 18.14%.

With `Cc1ccc(OCC(O)COC2CCOCC2)c(Br)c1` (centres undefined), the INHIBITION was -98.4%. Consider `Cc1ncsc1CN1CC[C@H](O)[C@@H](n2cnc3c(N)ncnc32)CC1`, for which the INHIBITION stood at 50.1%. As for `Cc1[nH]nc(CCC(=O)NCC2CCCN(C3CCCC3)C2)c1C` (centres undefined), the INHIBITION is 41.6%. Consider `CNC(=O)c1nc(CC(=O)Nc2cccc(C(F)(F)F)c2)no1`, for which the INHIBITION is -2.61%. Take `CN1CCC(N(C)C(=O)c2cnn(-c3ccccc3Br)c2N)CC1`: the INHIBITION is on record as 27.3%.

In the case of `CN(Cc1cnn(C)c1)C(=O)Cc1ccc2c(c1)OCCO2`, the INHIBITION was -18.5%. Turning to `COc1ccc(CCNC(=O)N2CCCC(c3nncn3C)C2)cc1` (centres undefined), the INHIBITION is recorded as -12.1%. As for `c1cnc(NCc2cncc3c2CCN(Cc2cccs2)C3)nc1`, the INHIBITION is listed as -38.7%. Consider `O=C(c1cccc(Oc2ccccc2)c1)N1CCCC(O)(CO)CC1` (centres undefined), for which the INHIBITION was 16.1%.

As to `Cc1nccn1CC1CCN(C(=O)Cc2ccccc2)CC1`, the INHIBITION is on record as 65.9%.

Regarding `O=C(NCCCNc1ccc(C(F)(F)F)cn1)c1ccc(F)cc1`, the INHIBITION is reported as 67.3%.

With `CN(Cc1ccco1)Cc1ccccc1CNC(=O)c1csnn1`, the INHIBITION is recorded as 46.4%.

With `Cc1ccc(OCC2CCCN(C(=O)CCn3ccccc3=O)C2)cc1` (centres undefined), the INHIBITION was found to be 18.5%.

As for `Cc1cccc(C(C)CNC(=O)N2CCOCC3(CCOCC3)C2)c1` (centres undefined), the INHIBITION is on record as -7.36%.

Take `CC(=O)Nc1nc(CS(=O)(=O)Cc2ccccc2)cs1`: the INHIBITION was 55.4%.
